# Measurements: article PMC4336329 (PLoS ONE, 2015)
# The campaign covered roughly 310,000 compounds. About 14,000 (4.5%) showed an effect of 50% or more. Effects have a minus sign here. Only a selection was taken, and strong results are over-represented in it overall.
# Biological target: human ether-à-go-go-related gene (hERG) potassium channel (human, UniProt Q12809)
# Experiment: primary screen, population patch clamp on CHO cells stably expressing hERG; higher = less effect of the substance
# 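Further: peak tail current of the secondary pulse compared with the same well before compound.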
# Chain of human ether-à-go-go-related gene (hERG) potassium channel (Q12809 whole entry, looked up): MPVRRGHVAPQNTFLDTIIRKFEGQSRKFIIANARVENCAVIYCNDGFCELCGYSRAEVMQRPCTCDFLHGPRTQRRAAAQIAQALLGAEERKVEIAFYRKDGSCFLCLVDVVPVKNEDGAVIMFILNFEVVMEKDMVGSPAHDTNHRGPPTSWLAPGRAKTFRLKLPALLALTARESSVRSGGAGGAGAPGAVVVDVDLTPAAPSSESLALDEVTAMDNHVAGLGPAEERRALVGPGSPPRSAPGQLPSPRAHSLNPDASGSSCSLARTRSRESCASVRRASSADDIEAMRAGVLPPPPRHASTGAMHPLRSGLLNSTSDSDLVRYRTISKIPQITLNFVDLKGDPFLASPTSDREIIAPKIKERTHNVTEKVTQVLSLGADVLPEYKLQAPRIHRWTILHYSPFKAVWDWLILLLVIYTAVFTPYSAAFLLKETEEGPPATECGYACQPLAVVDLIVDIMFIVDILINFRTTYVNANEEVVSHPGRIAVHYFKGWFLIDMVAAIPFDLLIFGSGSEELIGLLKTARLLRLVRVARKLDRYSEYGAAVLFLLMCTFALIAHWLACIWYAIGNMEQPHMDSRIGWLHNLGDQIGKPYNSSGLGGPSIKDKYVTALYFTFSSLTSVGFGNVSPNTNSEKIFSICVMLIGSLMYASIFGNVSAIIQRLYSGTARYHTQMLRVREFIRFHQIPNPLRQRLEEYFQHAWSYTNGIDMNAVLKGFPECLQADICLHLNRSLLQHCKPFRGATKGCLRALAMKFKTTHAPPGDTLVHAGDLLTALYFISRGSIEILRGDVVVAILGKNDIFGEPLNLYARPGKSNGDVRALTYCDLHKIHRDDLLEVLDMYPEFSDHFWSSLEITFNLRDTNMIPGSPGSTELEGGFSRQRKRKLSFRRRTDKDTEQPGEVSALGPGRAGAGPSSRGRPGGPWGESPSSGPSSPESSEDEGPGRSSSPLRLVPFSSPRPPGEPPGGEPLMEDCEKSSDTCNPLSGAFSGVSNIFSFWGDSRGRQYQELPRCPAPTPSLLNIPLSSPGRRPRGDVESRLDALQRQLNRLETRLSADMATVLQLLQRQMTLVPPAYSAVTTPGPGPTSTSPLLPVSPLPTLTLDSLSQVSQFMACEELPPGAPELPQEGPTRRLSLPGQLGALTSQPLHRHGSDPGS
row,SMILES,"hERG current change (%, negative = inhibition) at 10uM [%]"
1,CN1CCN(CC(=O)Nc2ccccc2[N+](=O)[O-])CC1,-13.2
2,CCOC(=O)C1CCN(C(=O)CCc2c(C)nc3cc(-c4ccccc4)nn3c2C)CC1,-78.5
3,CCOC(=O)c1[nH]c2ccc(F)cc2c1NC(=O)c1ccccc1C(=O)O,19.4
4,COc1cccc(-c2nc(CS(=O)(=O)CC(=O)Nc3cc(F)ccc3F)c(C)o2)c1,8.16
5,CCOC(=O)c1c(-c2ccccc2)cn2c(C)cc(C)nc12,-22.9
6,COc1cc(CNCCc2ccc3c(c2)OCO3)cc(OC)c1OC.O=C(O)C(=O)O,-14.2
7,CCN(C(=O)CSc1nc(N)cc(=O)[nH]1)c1c(N)n(Cc2ccccc2)c(=O)[nH]c1=O,2.41
8,C=CCn1c(SCC(=O)N(CC)C2CCS(=O)(=O)C2)nc2ccccc2c1=O (stereo not shown),-79.2
9,O=C(CCCc1ccccc1)c1ccccc1,18.5
10,CCOC(=O)C1CCCN(c2c(N3CCN(C)CC3)c(=O)c2=O)C1 (stereo not shown),8.41
11,CN(Cc1cn[nH]c1-c1ccc(-c2ccccc2)cc1)CC1CCOCC1,-46.2
12,C=C(C)CSc1nnc2n(C)c(=O)c3c4c(sc3n12)CCC4,-21.6
13,COc1ccc(C(=O)N/N=C(\Cc2ncc[nH]2)c2ccccc2)cc1,2.43
14,O=C(c1ccc2c(c1)OCO2)N1CCN(c2ccccc2)CC1,-10.9
15,Cn1c(C(=O)NCCN2CCN(c3ccccc3F)CC2)cc2c(=O)n(C)c3ccccc3c21,-4.62
16,Cc1cccn2c(=O)c3cc(C(=O)NCCc4ccccc4)sc3nc12,-6.84
17,CN=C(Nc1cc(C)nn1-c1ccccc1)c1ccc(F)cc1,-9.94
18,Cc1ccc(-c2nn(-c3ccccc3)cc2C(=O)NCCCN2CCCC2=O)cc1,-17.1
19,CN(Cc1cccnc1)Cc1cn[nH]c1-c1ccc(-c2ccccc2)cc1,-56.7
20,Cc1ccc[n+](CC(=O)Nc2cccc(Cl)c2)c1.[Cl-],18.4
21,CN(C)C(=O)COC(=O)c1ccccc1OCC(=O)Nc1ccc(SC(F)F)cc1,-51.8
22,Cc1ccc2c(c1)nnn2C1CCN(C(=O)NCc2ccccc2)CC1,-76.7

row,SMILES,"hERG current change (%, negative = inhibition) at 10uM [%]"
1,COCCCn1c(SCC(=O)NCc2ccccc2)nc2ccccc2c1=O,-48.6
2,OCCC1CN(Cc2cccn2-c2nccs2)CCN1Cc1ccccc1 (stereo not shown),-69.3
3,COCCNC(=O)C(c1ccco1)N(C(=O)Cn1nnc2ccccc21)c1cc(C)ccc1C (stereo not shown),-4.75
4,Cc1ccccc1-c1nc(CN2CCC(C(=O)NCCCN3CCCC(C)C3)CC2)c(C)o1 (stereo not shown),28.6
5,Cc1ccc2nc(-c3ccncc3)c(NC3CCCC3)n2c1,-54.2
6,CCOC(=O)n1n[n+]([O-])c2ccccc21,35.5
7,CC(=O)N1CCN=C1SCc1ccccc1F,12.6
8,O=C(O)CC1Sc2nc3ccccc3n2C1=O (stereo not shown),8.05
9,CC(=O)C1=C(O)C(=O)N(c2ccc(S(=O)(=O)Nc3nccs3)cc2)C1c1ccc([N+](=O)[O-])cc1 (stereo not shown),10.6
10,CCN(CC)S(=O)(=O)c1ccc(C(=O)OCC(=O)N2CCN(C(=O)c3ccco3)CC2)cc1,-37.2
11,CCO[C@@H]1OC(C(=O)Nc2ccccc2)=C[C@H](C)[C@H]1CCCO,1.08
12,COc1cc(CNCCSc2nnnn2C)cc(Br)c1OCc1ccc(F)cc1.Cl,-43.9
13,CCn1cc(S(=O)(=O)Nc2cc(C)ccc2F)cn1,3.63
14,Cc1nc(SCC(=O)N2CCN(C(=O)c3ccco3)CC2)c2c(C)c(C)sc2n1,-66.8
15,COc1ccccc1C(=O)CSc1nccn1C,-11.1
16,CC(=O)Oc1ccc(C(=O)Nc2cccc3c2CCCC3)cc1,10.4
17,CC1(C)CC(=O)C2=C(C1)NC(=O)C21C(C(=O)OC(C)(C)C)=C(N)Oc2ccc(Br)cc21 (stereo not shown),-13.1
18,COC1CCCN(Cc2cn(C)nc2-c2ccc(Oc3ccccc3)cc2)C1 (stereo not shown),-40.7
19,CCOC(=O)C1(CCc2ccccc2)CCN(Cc2cccc3c2OCO3)CC1,-75
20,CC(=O)Nc1nc(C)c(Cc2ccccc2)c(=O)[nH]1,-1.04
21,COc1cc(-c2nnc(SC/C=C/c3ccccc3)n2N)cc(OC)c1OC,-3.66
